This passage reports growth results from PubChem BioAssay (NCI).

Common to all, as to test: NCI-60 one-dose screen, 48 h (100 = growth as untreated, 0 = no growth, -100 = all killed)
Holding throughout (details): 10 µM unless noted

The test system of assay [1] is SR leukemia.
Assay [2] concerns RPMI-8226 leukemia.
Assay [3] deals with OVCAR-8 ovarian.
Assay [4] has as its system OVCAR-5 ovarian.
The test system of assay [5] is OVCAR-4 ovarian.
In assay [6] the test system is SK-OV-3 ovarian.
Assay [7] has as its system IGROV1 ovarian.
In assay [8] the test system is HS 578T breast.
Assay [9] concerns NCI/ADR-RES ovarian.
Assay [10] concerns T-47D breast.
Assay [11] concerns BT-549 breast.
Assay [12] concerns MDA-MB-435 melanoma.
Assay [13] relates to SW-620 colon.
In assay [14] the test system is MCF7 breast.
Assay [15] has as its system HCT-116 colon.
Assay [16] deals with HCC-2998 colon.
For assay [17], the system named is KM12 colon.
For assay [18], the system named is OVCAR-3 ovarian.

Molecules are shown by their SMILES. Compounds without any hit were thinned out: in the full panel of roughly 83,000, 20% have a hit.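 Treatment: one concentration, 48 hours, 96-well format. Scoring: percent growth, with anything below 10 considered active.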 Unmarked numbers belong to inactive results. Activity calls are given as the source filed them.

In the case of `CCNC(=O)N1CCc2cc(OC)c(OCCc3ccc(OC)cc3)cc2C1c1ccc(Cl)cc1C` (stereo not given), the growth in assay [1] was 6.29% (active); in [2], 20%; in [3] it was 27.3%; in assay [4] it was 32.9%; in assay [5], 51.7%; in assay [6], 54.9%. Further, the growth is 23.4% in [7]; 1.75% (active) in assay [8]; 13.5% in assay [9]; 57% in [10]; -1.91% (active) in assay [11]; 15.9% in assay [12]. The growth in assay [13] was 21.4%; in assay [14] it was 16.3%; in assay [15] it was 9.84% (active); in assay [16], 17.1%; in [17] it was 16.5%.

Turning to `Nn1c(N/N=C/c2nc3ccccc3s2)n[nH]c1=S`, the growth in assay [1] was 108%; in assay [2], 105%; in [3], 107%; in [4] it was 103%; in assay [5], 85.8%; in assay [6], 118%. Also, the growth in assay [7] is 82.2%; in assay [18], 118%; in assay [8], 110%; in assay [9] it was 118%; in [10], 108%; in assay [12], 110%. Further, the growth in [13] is 105%; in [15], 107%; in [16], 123%; in [17], 102%.

For the compound `Nc1ncc(-c2ccc3ncnc(N4CCc5cc(F)c(Cl)cc54)c3c2)cn1`, the growth in assay [1] was 18%; in assay [2], -14.7% (active); in assay [3], 33.5%; in [4] it was 19.8%; in [5], 31.7%; in assay [6] it was 20.5%. Also, the growth in assay [7] is -11.2% (active); in assay [18], 13.5%; in [8], -12.8% (active); in assay [9], 38.4%; in assay [10] it was 13.5%; in [12], 27.1%. The growth in assay [13] was 40.7%; in assay [14] it was 11.9%; in assay [15], 20.5%; in assay [16], 31.6%; in [17], 50.6%.

Consider `NC/C(=C/F)COc1ccc2nc(NCc3cccnc3)oc2c1`, for which the growth is 101% in assay [1]; 120% in [2]; 102% in assay [3]; 113% in [4]; 86.6% in assay [5]; 110% in [6]. The growth in assay [7] was 86.4%; in [18], 122%; in assay [8] it was 99.5%; in assay [9] it was 111%; in assay [10] it was 103%; in assay [12], 102%. In addition, the growth in assay [13] was 96.7%; in assay [14], 89.3%; in assay [15], 96.4%; in [16], 117%; in [17], 103%.

Regarding `C=C(C)[C@@H]1CC[C@]2(COCCCNCCC#N)CC[C@]3(C)[C@H](CC[C@@H]4[C@@]5(C)CC[C@H](OCCCNCCC#N)C(C)(C)[C@@H]5CC[C@]43C)[C@@H]12`, the growth is -18.4% (active) in assay [1]; 34% in assay [2]; 66.6% in assay [3]; 83.7% in [4]; 23.9% in assay [5]; 97.8% in assay [6]. Moreover, the growth in [7] is 72.1%; in [18] it was 71%; in assay [8], 72.6%; in assay [9], 37.3%; in assay [10] it was 53.3%; in [12], 56.4%. Moreover, the growth was 64.7% in assay [13]; 32.5% in assay [14]; 24.7% in [15]; 31.8% in [16]; 64.4% in [17].

With `O=C(O)c1cn(C2CC2)c2cc(N3CCN(C(=O)CN4C(=O)CSC4=O)CC3)c(F)cc2c1=O`, the growth in assay [1] is 99.3%; in assay [2], 126%; in assay [3] it was 105%; in assay [4], 99%; in assay [5], 86.4%; in assay [6] it was 113%. In addition, the growth is 82.6% in assay [7]; 108% in assay [18]; 97.7% in [8]; 108% in assay [9]; 106% in assay [10]; 98.6% in assay [12]. The growth in [13] was 100%; in [14], 98.8%; in [15], 98.8%; in assay [16], 115%; in assay [17], 101%.

Regarding `Nc1nc(Nc2ccccc2SSc2ccccc2Nc2nc(N)nc(-c3ccc4ccccc4c3)n2)nc(-c2ccc3ccccc3c2)n1`, the growth in [1] is -25.5% (active); in assay [2] it was 84.3%; in assay [3], 84.4%; in assay [4] it was 99.3%; in assay [5], 83.9%; in assay [6], 112%. The growth in assay [7] is 47.6%; in [18], 106%; in [8], 86.2%; in assay [9], 19.5%; in assay [10], 74.9%; in assay [12], 85.2%. Moreover, the growth in [13] was 104%; in [14] it was 76%; in assay [15] it was 57.9%; in assay [16] it was 120%; in assay [17], 51.5%.

`COc1cc(-c2nn(C(C)(C)C)cc2-c2ccnc(NCCCNS(=O)(=O)c3ccc(C)cc3)n2)ccc1Cl`: the growth in assay [1] was 51.3%; in assay [2], 88.9%; in assay [3], 89.8%; in assay [4] it was 88.1%; in [5] it was 56.3%; in assay [6], 106%. For the same compound, the growth in [7] was 62.8%; in assay [18], 95.5%; in assay [8] it was 76.6%; in assay [9], 89.8%; in assay [10], 84.6%; in assay [12], 92.2%. Moreover, the growth was 93.7% in assay [13]; 79.8% in assay [14]; 67.4% in [15]; 115% in assay [16]; 94% in assay [17].
